Test results from publication PMC11006913.
Positions count from the first letter of the chain named.

What was measured:
Test in all cases: PBM; 200 nM protein, PBS
Details in all cases: dsDNA, one strand shown
HOXA7 [1] = biological target: HOXA7 (Homo sapiens, UniProt P31268 116-202)
HOXD13 [2] = biological target: HOXD13 (Homo sapiens, UniProt P35453 263-343, T313R)
HOXD13 [3] = biological target: HOXD13 (Homo sapiens, UniProt P35453 263-343)
HOXD13 [4] = biological target: HOXD13 (Homo sapiens, UniProt P35453 263-343, T313A)
HOXC9 = HOXC9 (Homo sapiens, UniProt P31274 178-260, R222W)
HOXA7 [5] = biological target: HOXA7 (Homo sapiens, UniProt P31268 116-202, W177C)
NKX2-6 [6] = biological target: T1, NKX2-6 (Homo sapiens, UniProt A6NCS4 118-204)
T1 sequence: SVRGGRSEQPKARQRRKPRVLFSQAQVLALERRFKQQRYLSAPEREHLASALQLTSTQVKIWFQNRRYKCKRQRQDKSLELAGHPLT

NKX2-6 [7] = biological target: T2, NKX2-6 (Homo sapiens, UniProt A6NCS4 118-204, F151L)
T2 sequence: T1 sequence with F34L

ALX4 [8] = biological target: ALX4 (Homo sapiens, UniProt Q9H161 200-286)
ALX4 [9] = biological target: ALX4 (Homo sapiens, UniProt Q9H161 200-286, Q225E)
VAX1 [10] = biological target: VAX1 (Homo sapiens, UniProt Q5SQQ9 86-172)
VAX1 [11] = biological target: VAX1 (Homo sapiens, UniProt Q5SQQ9 86-172, T142I)
VAX1 [12] = biological target: VAX1 (Homo sapiens, UniProt Q5SQQ9 86-172, K157R)
HOXB6 [13] = biological target: HOXB6 (Homo sapiens, UniProt P17509 132-218, K202E)
MSX2 = MSX2 (Homo sapiens, UniProt P35548 130-214, F161Y)
HOXB6 [14] = biological target: HOXB6 (Homo sapiens, UniProt P17509 132-218)
PITX2 = PITX2 (Homo sapiens, UniProt Q99697 72-157)
PROP1 [15] = biological target: PROP1 (Homo sapiens, UniProt O75360 56-141)
PROP1 [16] = biological target: PROP1 (Homo sapiens, UniProt O75360 56-141, R99H)
PROP1 [17] = biological target: PROP1 (Homo sapiens, UniProt O75360 56-141, F88S)
PRRX1 [18] = biological target: PRRX1 (Homo sapiens, UniProt P54821 80-166, F113S)
CRX = CRX (Homo sapiens, UniProt O43186 26-111, R41L)
PRRX1 [19] = biological target: PRRX1 (Homo sapiens, UniProt P54821 80-166)
PAX4 [20] = biological target: T3, PAX4 (Homo sapiens, UniProt O43316 9-242, R200K)
T3 sequence: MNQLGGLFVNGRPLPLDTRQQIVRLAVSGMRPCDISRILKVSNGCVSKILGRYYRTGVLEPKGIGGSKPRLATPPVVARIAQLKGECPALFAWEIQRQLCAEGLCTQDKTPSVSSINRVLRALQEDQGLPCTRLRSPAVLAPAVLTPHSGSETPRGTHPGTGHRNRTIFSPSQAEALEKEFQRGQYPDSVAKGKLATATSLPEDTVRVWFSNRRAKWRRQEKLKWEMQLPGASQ

PAX4 [21] = biological target: T4, PAX4 (Homo sapiens, UniProt O43316 9-242)
T4 sequence: T3 sequence with K192R

PAX4 [22] = biological target: T5, PAX4 (Homo sapiens, UniProt O43316 9-242, R200Q)
T5 sequence: T3 sequence with K192Q

PAX4 [23] = biological target: T6, PAX4 (Homo sapiens, UniProt O43316 9-242, F177V)
T6 sequence: T3 sequence with F169V, K192R

PAX4 [24] = biological target: T7, PAX4 (Homo sapiens, UniProt O43316 9-242, F177Y)
T7 sequence: T3 sequence with F169Y, K192R

PAX4 [25] = biological target: T8, PAX4 (Homo sapiens, UniProt O43316 9-242, R227W)
T8 sequence: T3 sequence with K192R, R219W

Sequence of HOXA7 (Homo sapiens, UniProt P31268 116-202) (P31268 116-202): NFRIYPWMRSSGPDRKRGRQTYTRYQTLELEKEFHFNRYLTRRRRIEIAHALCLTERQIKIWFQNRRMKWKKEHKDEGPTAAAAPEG
Sequence of HOXA7 (Homo sapiens, UniProt P31268 116-202, W177C) (P31268 116-202 W177C): as the sequence (P31268 116-202) above, with W62C counted along it
Sequence of VAX1 (Homo sapiens, UniProt Q5SQQ9 86-172) (Q5SQQ9 86-172): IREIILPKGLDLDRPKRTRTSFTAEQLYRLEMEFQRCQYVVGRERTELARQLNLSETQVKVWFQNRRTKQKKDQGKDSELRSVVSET
Sequence of VAX1 (Homo sapiens, UniProt Q5SQQ9 86-172, K157R) (Q5SQQ9 86-172 K157R): as the sequence (Q5SQQ9 86-172) above, with K72R counted along it
Sequence of VAX1 (Homo sapiens, UniProt Q5SQQ9 86-172, T142I) (Q5SQQ9 86-172 T142I): as the sequence (Q5SQQ9 86-172) above, with T57I counted along it
Sequence of PRRX1 (Homo sapiens, UniProt P54821 80-166, F113S) (P54821 80-166 F113S): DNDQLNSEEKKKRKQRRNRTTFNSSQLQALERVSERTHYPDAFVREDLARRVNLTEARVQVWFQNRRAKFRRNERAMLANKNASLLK
Sequence of PROP1 (Homo sapiens, UniProt O75360 56-141, F88S) (O75360 56-141 F88S): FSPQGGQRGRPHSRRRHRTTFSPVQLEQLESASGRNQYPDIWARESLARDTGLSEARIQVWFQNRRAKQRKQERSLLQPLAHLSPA
Sequence of HOXC9 (P31274 178-260 R222W): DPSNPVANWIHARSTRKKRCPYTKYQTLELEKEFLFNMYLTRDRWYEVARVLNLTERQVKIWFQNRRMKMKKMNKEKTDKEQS
Sequence of PROP1 (Homo sapiens, UniProt O75360 56-141, R99H) (O75360 56-141 R99H): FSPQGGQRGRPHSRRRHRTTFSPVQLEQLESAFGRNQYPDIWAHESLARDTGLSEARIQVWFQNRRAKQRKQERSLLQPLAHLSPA
Sequence of PRRX1 (Homo sapiens, UniProt P54821 80-166) (P54821 80-166): as the sequence (P54821 80-166 F113S) above, with S34F counted along it
Sequence of HOXD13 (Homo sapiens, UniProt P35453 263-343, T313A) (P35453 263-343 T313A): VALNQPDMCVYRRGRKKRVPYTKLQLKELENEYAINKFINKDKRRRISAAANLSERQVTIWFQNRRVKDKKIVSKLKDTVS
Sequence of PROP1 (Homo sapiens, UniProt O75360 56-141) (O75360 56-141): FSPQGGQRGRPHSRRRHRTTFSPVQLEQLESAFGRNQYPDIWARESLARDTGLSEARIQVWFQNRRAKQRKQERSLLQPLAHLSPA
Sequence of HOXD13 (Homo sapiens, UniProt P35453 263-343) (P35453 263-343): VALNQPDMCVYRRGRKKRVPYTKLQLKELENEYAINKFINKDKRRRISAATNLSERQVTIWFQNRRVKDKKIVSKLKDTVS
Sequence of HOXB6 (Homo sapiens, UniProt P17509 132-218) (P17509 132-218): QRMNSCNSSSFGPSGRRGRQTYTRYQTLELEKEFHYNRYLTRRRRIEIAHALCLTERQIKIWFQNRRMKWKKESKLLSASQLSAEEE
Sequence of ALX4 (Homo sapiens, UniProt Q9H161 200-286, Q225E) (Q9H161 200-286 Q225E): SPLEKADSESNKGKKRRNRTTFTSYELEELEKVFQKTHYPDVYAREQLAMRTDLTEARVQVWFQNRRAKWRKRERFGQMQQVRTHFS
Sequence of HOXB6 (Homo sapiens, UniProt P17509 132-218, K202E) (P17509 132-218 K202E): as the sequence (P17509 132-218) above, with K71E counted along it
Sequence of HOXD13 (Homo sapiens, UniProt P35453 263-343, T313R) (P35453 263-343 T313R): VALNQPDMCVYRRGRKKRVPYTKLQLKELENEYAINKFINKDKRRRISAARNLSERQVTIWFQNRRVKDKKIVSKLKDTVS
Sequence of CRX (O43186 26-111 R41L): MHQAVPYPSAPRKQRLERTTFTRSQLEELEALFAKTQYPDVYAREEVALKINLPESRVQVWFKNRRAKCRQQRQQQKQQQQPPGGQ
Sequence of ALX4 (Homo sapiens, UniProt Q9H161 200-286) (Q9H161 200-286): as the sequence (Q9H161 200-286 Q225E) above, with E26Q counted along it
Sequence of MSX2 (P35548 130-214 F161Y): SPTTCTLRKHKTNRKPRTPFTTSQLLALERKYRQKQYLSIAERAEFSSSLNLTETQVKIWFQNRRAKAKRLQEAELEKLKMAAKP

Sequence: TATAAAAA
- binding signal (HOXA7 [1]): 9.87 upbm affinity estimate (log intensity, higher = more binding, comparable within an allelic series)
- binding signal (HOXD13 [2]): 10.9 upbm affinity estimate (log intensity, higher = more binding, comparable within an allelic series)
- binding signal (HOXD13 [3]): 11.8 upbm affinity estimate (log intensity, higher = more binding, comparable within an allelic series)
- binding signal (HOXD13 [4]): 11.6 upbm affinity estimate (log intensity, higher = more binding, comparable within an allelic series)
- binding signal (HOXC9): 11.1 upbm affinity estimate (log intensity, higher = more binding, comparable within an allelic series)
- binding signal (HOXA7 [5]): 8.84 upbm affinity estimate (log intensity, higher = more binding, comparable within an allelic series)

Sequence: CATTTTAA
- binding signal (HOXA7 [1]): 9.97 upbm affinity estimate (log intensity, higher = more binding, comparable within an allelic series)
- binding signal (HOXA7 [5]): 8.79 upbm affinity estimate (log intensity, higher = more binding, comparable within an allelic series)

Sequence: CCGGGGGC
- binding signal (HOXA7 [1]): 8.67 upbm affinity estimate (log intensity, higher = more binding, comparable within an allelic series)
- binding signal (NKX2-6 [6]): 9.19 upbm affinity estimate (log intensity, higher = more binding, comparable within an allelic series)
- binding signal (NKX2-6 [7]): 8.93 upbm affinity estimate (log intensity, higher = more binding, comparable within an allelic series)
- binding signal (HOXA7 [5]): 8.26 upbm affinity estimate (log intensity, higher = more binding, comparable within an allelic series)

Sequence: ATTGATTG
- binding signal (HOXA7 [1]): 10.1 upbm affinity estimate (log intensity, higher = more binding, comparable within an allelic series)
- binding signal (HOXA7 [5]): 8.75 upbm affinity estimate (log intensity, higher = more binding, comparable within an allelic series)

Sequence: ACCCAGCC
- binding signal (HOXA7 [1]): 8.44 upbm affinity estimate (log intensity, higher = more binding, comparable within an allelic series)
- binding signal (ALX4 [8]): 8.13 upbm affinity estimate (log intensity, higher = more binding, comparable within an allelic series)
- binding signal (ALX4 [9]): 8.18 upbm affinity estimate (log intensity, higher = more binding, comparable within an allelic series)
- binding signal (VAX1 [10]): 7.07 upbm affinity estimate (log intensity, higher = more binding, comparable within an allelic series)
- binding signal (VAX1 [11]): 7.26 upbm affinity estimate (log intensity, higher = more binding, comparable within an allelic series)
- binding signal (HOXA7 [5]): 8.42 upbm affinity estimate (log intensity, higher = more binding, comparable within an allelic series)
- binding signal (VAX1 [12]): 7 upbm affinity estimate (log intensity, higher = more binding, comparable within an allelic series)

Sequence: AATTACCC
- binding signal (HOXA7 [1]): 11.4 upbm affinity estimate (log intensity, higher = more binding, comparable within an allelic series)
- binding signal (HOXB6 [13]): 9.85 upbm affinity estimate (log intensity, higher = more binding, comparable within an allelic series)
- binding signal (VAX1 [10]): 12.7 upbm affinity estimate (log intensity, higher = more binding, comparable within an allelic series)
- binding signal (MSX2): 13 upbm affinity estimate (log intensity, higher = more binding, comparable within an allelic series)
- binding signal (VAX1 [11]): 12.5 upbm affinity estimate (log intensity, higher = more binding, comparable within an allelic series)
- binding signal (HOXA7 [5]): 8.89 upbm affinity estimate (log intensity, higher = more binding, comparable within an allelic series)
- binding signal (VAX1 [12]): 12.6 upbm affinity estimate (log intensity, higher = more binding, comparable within an allelic series)
- binding signal (HOXB6 [14]): 11.7 upbm affinity estimate (log intensity, higher = more binding, comparable within an allelic series)

Sequence: AGGGCATG
- binding signal (HOXA7 [1]): 8.51 upbm affinity estimate (log intensity, higher = more binding, comparable within an allelic series)
- binding signal (PITX2): 7.96 upbm affinity estimate (log intensity, higher = more binding, comparable within an allelic series)
- binding signal (HOXA7 [5]): 8.49 upbm affinity estimate (log intensity, higher = more binding, comparable within an allelic series)

Sequence: GTATTTAA
- binding signal (HOXA7 [1]): 10.1 upbm affinity estimate (log intensity, higher = more binding, comparable within an allelic series)
- binding signal (PROP1 [15]): 9.2 upbm affinity estimate (log intensity, higher = more binding, comparable within an allelic series)
- binding signal (PROP1 [16]): 8.79 upbm affinity estimate (log intensity, higher = more binding, comparable within an allelic series)
- binding signal (PROP1 [17]): 7.52 upbm affinity estimate (log intensity, higher = more binding, comparable within an allelic series)
- binding signal (HOXA7 [5]): 8.94 upbm affinity estimate (log intensity, higher = more binding, comparable within an allelic series)

Sequence: AAGATTAG
- binding signal (HOXA7 [1]): 9.43 upbm affinity estimate (log intensity, higher = more binding, comparable within an allelic series)
- binding signal (PRRX1 [18]): 10.4 upbm affinity estimate (log intensity, higher = more binding, comparable within an allelic series)
- binding signal (PITX2): 12.4 upbm affinity estimate (log intensity, higher = more binding, comparable within an allelic series)
- binding signal (HOXA7 [5]): 8.65 upbm affinity estimate (log intensity, higher = more binding, comparable within an allelic series)
- binding signal (CRX): 12.4 upbm affinity estimate (log intensity, higher = more binding, comparable within an allelic series)
- binding signal (PRRX1 [19]): 12.3 upbm affinity estimate (log intensity, higher = more binding, comparable within an allelic series)

Sequence: AGGCAGGC
- binding signal (HOXA7 [1]): 8.15 upbm affinity estimate (log intensity, higher = more binding, comparable within an allelic series)
- binding signal (PAX4 [20]): 9.23 upbm affinity estimate (log intensity, higher = more binding, comparable within an allelic series)
- binding signal (PAX4 [21]): 9.23 upbm affinity estimate (log intensity, higher = more binding, comparable within an allelic series)
- binding signal (PAX4 [22]): 9.37 upbm affinity estimate (log intensity, higher = more binding, comparable within an allelic series)
- binding signal (PAX4 [23]): 9.22 upbm affinity estimate (log intensity, higher = more binding, comparable within an allelic series)
- binding signal (PAX4 [24]): 9.34 upbm affinity estimate (log intensity, higher = more binding, comparable within an allelic series)
- binding signal (PAX4 [25]): 9.36 upbm affinity estimate (log intensity, higher = more binding, comparable within an allelic series)
- binding signal (HOXA7 [5]): 8.3 upbm affinity estimate (log intensity, higher = more binding, comparable within an allelic series)

Sequence: CCGCTTCG
- binding signal (HOXA7 [1]): 8.43 upbm affinity estimate (log intensity, higher = more binding, comparable within an allelic series)
- binding signal (HOXA7 [5]): 8.41 upbm affinity estimate (log intensity, higher = more binding, comparable within an allelic series)
